Screening data (PubChem)
Mot1-301 SUMO – inhibitors of SUMOylation pathway: yeast Mot1-301 growth rescue | actives 1% (n = 320,000) | growth rescue, % at 18.8 µM | AID 2716 | S. cerevisiae Mot1-301 growth rescue, ATP luminescence, 38.5C; percent above DMSO median, 100 means doubled;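 active = every valid replicate shows activation above 250% relative to neutral control wells; inactive = the rest, any valid replicate at or below 250%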
Efflux pump inh – inhibitors of Candida antifungal efflux pumps expressed in yeast; AID 485275; actives 0.44% (n = 330,000); S. cerevisiae Candida pump triplex, Nile Red efflux; inhibition, % at 10 µM;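 active = plate passing quality check with inhibition over a set limit, or well fluorescence over plate mean plus 4 SD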;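 note: Nile Red retained in pooled yeast measured as flow cytometry median fluorescence; higher means more Nile Red kept so more efflux inhibition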
sPLA2-III inh – Inhibits HGIII-sPLA2 liposome hydrolysis, primary screen. Q9NZ20. QFRET BODIPY PC-A2 liposome hydrolysis, fluorescence. inhibition, % at 12.2 µM. actives 0.56% (n = 370,000). AID 743126;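 active = inhibition above mean plus 3 SD of compounds lying within the high and low control bounds, cut at about 19% in these data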
Target sequence (Q9NZ20 whole entry, looked up): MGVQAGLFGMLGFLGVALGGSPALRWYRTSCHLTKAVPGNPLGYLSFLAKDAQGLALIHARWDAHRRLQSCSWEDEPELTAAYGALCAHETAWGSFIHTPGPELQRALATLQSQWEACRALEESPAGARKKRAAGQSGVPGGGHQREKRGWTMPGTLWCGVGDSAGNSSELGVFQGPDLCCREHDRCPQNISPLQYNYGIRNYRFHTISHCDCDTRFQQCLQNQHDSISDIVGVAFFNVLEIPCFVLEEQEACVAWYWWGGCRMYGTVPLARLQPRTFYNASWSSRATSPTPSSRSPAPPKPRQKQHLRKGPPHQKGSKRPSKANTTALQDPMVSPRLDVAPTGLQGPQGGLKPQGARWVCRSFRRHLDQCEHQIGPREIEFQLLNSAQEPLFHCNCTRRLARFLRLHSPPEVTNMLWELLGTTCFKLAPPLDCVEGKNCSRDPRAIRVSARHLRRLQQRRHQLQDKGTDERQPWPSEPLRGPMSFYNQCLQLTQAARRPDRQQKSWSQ
SKN-1 inh – blocks SKN-1 activity in C. elegans. C. elegans VP596 Pgst-4::GFP/RFP ratio, acrylamide-induced, 24 h. inhibition, % at 21.8 µM. actives 0.49% (n = 360,000);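 active = interference check ratio from 0.5 to 1.5 plus GFP to RFP signal ratio inhibition reaching or exceeding a fixed threshold, cut at about 30% in these data, passing the limit was not always enough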
Hits are given with their value; - = inactive; . = not tested or not shown. A selection: hits, their analogues and other compounds. The true share with any hit is near 2.2%.

SMILES	Mot1-301 SUMO	Efflux pump inh	sPLA2-III inh	SKN-1 inh
Cc1ccc(-n2c(Cc3cccs3)nnc2SCC(=O)Nc2ccc(OCc3ccccc3)cc2)cc1	.	.	-	.
C/C(=N\Nc1ccc(Cl)c(C(=O)O)c1)c1ccc(N2CCOCC2)cc1	-	-	-	-
COc1cccc(-c2noc(-c3cccs3)n2)c1	-	-	-	91
COc1ccc(NC(=O)Nc2ccc(N3CCOCC3)c3nonc23)c(OC)c1	.	-	-	44
COC(=O)[C@]12C[C@H](CC(=O)N3CCC(c4ccccc4)CC3)C(=O)N(Cc3ccccc3)C1=C[C@H](C(C)(C)C)O[C@@H]2C	.	.	-	.
O=C(/C=C/c1ccc(Cl)cc1)Nc1ccc(CN2CCOCC2)cc1	-	-	-	63.2
O=C(CCn1nnc2ccccc21)N1CCN(c2ccccc2F)CC1	.	.	-	.
CN(C)CCNc1ncnc2c1sc1nc(N3CCCC3)c3c(c12)CC(C)(C)OC3	-	-	-	50
COc1ccccc1/C=C/C=N/NC(=O)c1cc(-c2ccc(C)o2)[nH]n1	307.9	-	-	-
Nc1ccc2c(c1)C/C(=C/c1ccco1)C2=O	-	-	22	-
Cc1ccc(C2CC(C(F)(F)F)n3nc(C(=O)NCc4c(C)nn(C)c4C)c(Cl)c3N2)cc1 (centres undefined)	-	-	-	46.1
Cc1ccccc1-c1noc(-c2cccs2)n1	-	-	-	88
CCc1ccccc1N1CC(C(=O)N2Cc3ccccc3CC2C(N)=O)CC1=O (centres undefined)	-	-	-	-
COc1cc(CN(C)CCc2ccccc2)ccc1OCc1ccccc1	-	-	-	-
O=C1NC[C@H](CCCCN2C[C@H](Cc3ccc(O)cc3)N(CCc3ccc(O)cc3)C(=O)C2=O)N(Cc2ccccc2)C1=O	.	.	-	-
N#CC(C#N)=NNc1ccc([N+](=O)[O-])cc1	-	-	-	90
COc1ccc(S(=O)(=O)Nc2ccc(S(=O)(=O)Nc3ccc(F)cc3)cc2)cc1C	-	-	-	36
CN(C)c1ccc(/C=N/NC(=O)CNC(=O)c2ccncc2)cc1	-	-	-	-
CN(C)c1ccc(C=C2C(=O)OC(C)(C(C)(C)C)OC2=O)cc1 (centres undefined)	311	-	-	-
O=C(NCC1CC1(Cl)Cl)Nc1ccc(Cl)c(Cl)c1 (centres undefined)	-	-	-	56.2
COC(=O)N(C)C[C@@H]1OCc2cnnn2CCCC(=O)N([C@@H](C)CO)C[C@H]1C	.	.	-	-
COc1ccc(CN(C)C(=O)C23CC4CC(CC(C4)C2)C3)c(OC)c1	328.4	-	-	-
N#CCc1nn2c(-c3ccccc3)ccnc2c1C#N	-	-	-	43
Fc1ccc(-c2cnc(-c3cccs3)o2)cc1	-	-	-	92.1
Cn1c(-c2ccccc2)cnc1NCc1ccc(-c2ccccc2)cc1	383	-	-	-
SMILES	Mot1-301 SUMO	Efflux pump inh	sPLA2-III inh	SKN-1 inh
CCc1ccc(NCc2nc(-c3ccccc3)no2)cc1	-	-	-	42
CC(C)CNC(=O)OCc1cn(Cc2cccc(Cl)c2)nn1	.	.	-	.
COc1ccc2sc(-c3ccccc3OC)c(-c3ccc(SC)cc3)c2c1	.	.	-	-
COc1cc(-c2n[nH]c(=S)n2-c2ccccc2C(F)(F)F)cc(OC)c1OC	-	-	-	-
O=C(c1ccc(Br)o1)N1CCC(Cc2ccccc2)CC1	-	-	-	-
COc1ccc(C(C)=O)cc1CN1C(=O)C(C)ON=C1c1cccc(C(F)(F)F)c1 (centres undefined)	.	.	-	35
CC(=O)Nc1cccc(Oc2nc(-c3ccccn3)nc3ccccc23)c1	532	-	-	-
CC(C)c1ccc(/C=C2\SC(N3CCCC3)=NC2=O)cc1	-	-	-	-
O=c1[nH]cnc(O)c1C(c1ccc2c(c1)OCO2)c1c(O)nc[nH]c1=O	-	-	-	-
COc1ccc(NC(=O)CN2CCN(Cc3ccc4c(c3)OCO4)CC2)cc1OC	-	-	-	37
COC(=O)C1=C(C)N=c2s/c(=C/c3cccs3)c(=O)n2C1c1ccc(F)cc1 (centres undefined)	-	-	-	35
Cc1ccc(CSCc2ccc(C(=O)NCC3CCCO3)o2)cc1 (centres undefined)	-	-	-	-
COc1ccccc1NC(=O)NNC(=O)c1ccc2c(c1)NC(=O)C(C)(C)O2	-	-	-	-
Cc1cc(-c2nc3cc(F)ccc3s2)ccc1N	.	.	-	83
Cc1ccc(C(=O)N/N=C/c2c(O)ccc3ccccc23)cn1	-	-	30	-
COc1ccc(CCC(=O)OCc2csc(CC(=O)Nc3ccc(C)cc3)n2)cc1OC	-	0.9	-	-
COc1ccc(C2C(C(=O)N3CCN(c4ccccc4Cl)CC3)CC(=O)N2c2ccc(OC)cc2)cc1 (centres undefined)	.	.	-	.
N#CCc1nn(-c2ccc(F)cc2)c(N)c1C#N	-	-	-	-
CC(NC(=O)c1ccc(NC(=O)CC2SC(N3CCCC3)=NC2=O)cc1)c1ccc(S(N)(=O)=O)cc1 (centres undefined)	-	-	-	-
Cc1cc(Cl)ccc1N=c1ssnc1Cl	-	-	-	-
COC(=O)C1=C(C)Nc2sc(C(N)=O)c(N)c2C1c1ccncc1 (centres undefined)	-	-	-	-
Cc1ccccc1CS(=O)(=O)c1nnc([C@H](CC(C)C)NC(=O)OC(C)(C)C)o1	-	-	-	-
CCCn1c(N)c(C(c2ccc(C(=O)OC)cc2)N2CCN(c3ccccc3)CC2)c(=O)[nH]c1=O (centres undefined)	-	-	-	-
COC(=O)c1cc2c(c3c4cc(C)ccc4n(S(=O)(=O)c4cccc(C)c4)c13)C(=O)N(Cc1ccccc1OC)C2	.	.	-	.
O=C1c2ccccc2C(=O)c2c([N+](=O)[O-])ccc(O)c21	-	-	-	37
SMILES	Mot1-301 SUMO	Efflux pump inh	sPLA2-III inh	SKN-1 inh
Cc1nnc(Nc2ccc(C(=O)NCCO)cc2)c2ccccc12	-	-	-	-
Cc1ccccc1-c1nc(-c2ccc(Br)o2)no1	-	-	-	46.1
COc1ccccc1C(=O)Nc1ccc(Br)cc1C	-	-	-	54
COc1cccc(-n2nnnc2SCC(=O)Nc2ccc(OC)cc2OC)c1	-	-	-	-
CCOc1ccccc1C(=O)NCC(=O)OCc1csc(CC(=O)Nc2ccc(C)cc2)n1	-	-	-	-
CCOC(=O)COn1c(-c2cccc(Cl)c2)nc2ccc([N+](=O)[O-])cc21	-	-	-	38.0
COc1ccccc1C(=O)Nc1ccccn1	-	-	-	-
Cc1cccc(-n2c(SCC(=O)c3c(N)n(C4CC4)c(=O)[nH]c3=O)nnc2N2CCOCC2)c1	-	-	-	-
CCOC(=O)c1cc2cc3ccccc3cc2[nH]1	-	-	-	40
COc1ccc(CNC(=O)CCCn2c(=S)[nH]c3cc4c(cc3c2=O)OCO4)cc1	-	-	-	-
Cc1ccc(F)cc1C(=O)N1CCCC(C)(C(=O)NS(=O)(=O)C2CC2)C1 (centres undefined)	.	.	-	-
CC1CCN(S(=O)(=O)c2ccc3nc(N4CCN(c5ccccc5)CC4)ccc3c2)CC1	-	-	-	.
